Data as given in PubChem BioAssay AID1259313 (Sanford-Burnham Center for Chemical Genomics, 2017).
Out of some 340,000 compounds screened, about 8,500 (2.5%) were called active. Many of the other results were omitted from the sample, so actives are more common in it than they were. Values without a mark were called inactive.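 How the source made its calls: active means melting temperature shift of at least 10% of the positive control shift, at one fixed dose; inactive means the rest.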

The compounds below were run on Glutamate receptor ionotropic, NMDA 3A (GRIN3A) ligand-binding domain (assay: NR3A LBD thermal stabilization by compounds – biophysical, differential scanning fluorimetry, uHTS, primary screen (AID 1259313)). Conditions: at 25 µM, hits give high values, 0% = protein alone, 100% = glycine-bound protein.

SMILES | Tm shift relative to glycine control
Cn1nnnc1SCC(=O)N1CCN(Cc2ccccc2)CC1 | 0.27%
CSc1nc2c(c(=O)[nH]1)C(c1cccc(Cl)c1Cl)CC(=O)N2 (stereo not drawn) | -1.69%
COc1ccc(CNC(=O)COc2ccccc2C(=O)c2cnn(-c3ccccc3)c2)cc1OC | 0.33%
COc1cc(NC(=O)c2ccccc2NS(=O)(=O)c2ccc(Cl)s2)cc(OC)c1 | 21.3% (active)
Cc1nc2ccc(C(=O)N/N=C/c3ccc(O)cc3)cc2[nH]1 | -4.58%
CCCCOC(=O)Cn1c(=O)n(CC(=O)OCCCC)c2cc(C)ccc21 | 10.7% (active)
c1ccc2cc3c(NCCN4CCOCC4)ccnc3cc2c1 | -8.16%
CCOC(=O)N1CCN(C(=O)c2cn(C)c3ccc(S(=O)(=O)N(CC)CC)cc3c2=O)CC1 | 0%
Cc1ccc(Nc2nc(CSc3nnnn3-c3ccccc3)cc(=O)[nH]2)cc1 | 10.7% (active)
CN(C)CCCn1c(N)c(C#N)c2nc(C#N)c(C#N)nc21 | -3.53%
O=S(=O)(c1ccc(F)cc1)N1CCN(C(=S)NC2CCCC2)CC1 | 1.46%
CC1CN(c2cc(=O)n(-c3cccc(Br)c3)c(=O)[nH]2)CC(C)O1 (stereo not drawn) | 0.6%
Oc1ccccc1-c1cc(-c2ccc(Cl)cc2)n[nH]1 | 31% (active)
COc1ccc(OCC(=O)OCCN(C)C)cc1 | -1.53%
O=C(Cc1ccccc1)Nc1cccc(C(=O)N/N=C/c2ccco2)c1 | 1.04%
O=C(Cc1ccc(S(=O)(=O)N2CCCC2)s1)NC1CCCCCC1 | -3.8%
CCCn1c(=O)c2c(C(F)(F)F)cc(-c3cccs3)nc2n(CCC)c1=O | 0.77%
CC(C)C(=O)Nc1cccc(NC(=O)c2ccc([N+](=O)[O-])cc2Cl)c1 | -1.57%
COc1ccc(CCNC(=O)COC(=O)Cc2ccccc2F)cc1 | 1.52%
CN(C)C=NC(=O)c1cccn1-c1ncc(C(F)(F)F)cc1Cl | -1.59%
O=C(CSC1=NCCS1)Nc1nc(-c2ccccc2)cs1 | -5.63%
NS(=O)(=O)c1cccc(NC(=O)CSc2nc3ccccc3n2-c2ccccc2)c1 | -3.25%
COc1ccccc1N1CC(C(=O)Nc2nnc(SCC(=O)NCC3CCCO3)s2)CC1=O (stereo not drawn) | 0.09%
N#Cc1ccccc1S(=O)(=O)N1CCN(Cc2c(O)ccc3ccccc23)CC1 | -5.71%

SMILES | Tm shift relative to glycine control
O=C1NC(c2ccncc2)Nc2sc3c(c21)CCCC3 (stereo not drawn) | 0.51%
O=C(CN1CCc2ccccc2C1)Nc1cccc(S(=O)(=O)N2CCOCC2)c1 | 0.42%
COc1cc(CC(=O)Nc2nc(-c3ccc(F)c(F)c3)cs2)cc(OC)c1OC | -3.34%
CC(=O)Nc1ccc(NC(=O)CCN2C(=O)C3CC=CCC3C2=O)cc1 (stereo not drawn) | -1.24%
Cn1c(N)c(C(=O)COC(=O)c2ccc3ccccc3c2)c(=O)n(C)c1=O | -3.76%
O=c1cc(-c2ccccc2)[nH]c2cc(F)ccc12 | -1.79%
COC(=O)Nc1sc2nc(C)cc(C)c2c1-n1cccc1 | -4.15%
CCOC(=O)N1CCN(C(=O)CSc2nnc(-c3c[nH]c4ccccc34)n2CCOC)CC1 | 0.55%
CCOC(=O)NN1C(=O)c2ccccc2NC1c1ccccc1O (stereo not drawn) | 1.62%
O=C(O)C(c1ccccc1)N1C(=O)/C(=C\c2ccc(-c3cccc(Cl)c3)o2)SC1=S (stereo not drawn) | 27.7% (active)
COC(=O)c1c(NC(C)=O)sc(C(=O)Nc2ccccc2OC)c1C | -3.42%
Cc1ccc(CNC(=O)CCS(=O)(=O)c2ccc3c(c2)CC(C)N3C(=O)C2CC2)o1 (stereo not drawn) | -0.09%
S=C(NCCCc1ccccc1)Nc1ccc(Br)cc1 | 10.2% (active)
CCOc1ccc(NC(=O)CCNC(=O)c2ccc(Br)cc2)cc1 | -4.23%
COc1ccc(/C=C2/C(=O)N(c3ccccc3)N=C2C)c(OC)c1 | -4.6%
COC(=O)CNC(c1ccccc1Cl)c1cc(Br)ccc1NC(=O)CCN1CCOCC1 (stereo not drawn) | -6.58%
CC(=O)c1sc(N)nc1C | 2.68%
Cc1[nH]c2ccccc2c1C(=O)COC(=O)c1c(-c2ccccc2)noc1C | 18.8% (active)
CC1CCCCC1NC(=O)C1CCCN1S(=O)(=O)c1cccc2nsnc12 (stereo not drawn) | -1.29%
CCC(C)(C)NC(=O)CN(C(=O)CCC(=O)Nc1nccs1)c1ccc2c(c1)OCO2 | -1.69%
CCc1ccccc1NC(=O)CN(c1ccc(OC)cc1OC)S(=O)(=O)c1ccccc1[N+](=O)[O-] | -2.68%
COc1cccc(/C=N/Nc2ncc(C(F)(F)F)cc2Cl)c1O | 24.2% (active)
O=C(Nc1ccc2c(c1)CCC2)c1cccc(S(=O)(=O)N2CCN(c3ccc(F)cc3)CC2)c1 | 2.49%
CCCCSc1nc2c(c(=O)n1CC)SC(C)C2 (stereo not drawn) | -2.48%

SMILES | Tm shift relative to glycine control
Cc1cccc([C@@H]2[C@@H]3C(=O)N(Cc4ccccc4)C(=O)[C@@H]3[C@]3(C)C(=O)N(c4ccc(Br)cc4)C(=O)N23)c1 | -3.72%
COc1cc(NC(=O)COc2ccccc2Cl)ccc1NC(=O)C(C)C | -1.36%
C/C(=N\NC(=O)c1ccc(NS(=O)(=O)c2cccs2)cc1)c1ccc2ccccc2c1 | 5.52%
CC(C)c1ccc(Nc2ncccc2C#N)cc1 | -9.92%
O=C(Nc1nc2ccc([N+](=O)[O-])cc2s1)c1ccc(S(=O)(=O)N2CCCc3ccccc32)cc1 | 18.8% (active)
O=C(/C=C/c1ccc(F)cc1)Nc1cccc(S(=O)(=O)Nc2cccc(C(F)(F)F)c2)c1 | 1.46%
CCOc1cccc2cc(C(=O)OCC(=O)Nc3c(C)cccc3CC)c(=O)oc12 | -0.27%
CC(C)Oc1ccc(CC(=O)NNC(=S)Nc2ccc(Br)cc2)cc1 | -3.79%
Cc1cc(Nc2cccc(C)c2C)n2ncnc2n1 | 1.12%
CCN(CC)CCNCc1ccc(OCc2ccc(Cl)nc2)c(OC)c1 | 8.95%
NC(=O)c1c(Nc2nc3c(F)cccc3s2)sc2c1CCCC2 | 10.8% (active)
Cc1cc(C)n(S(=O)(=O)c2cccc([N+](=O)[O-])c2)n1 | -0.54%
O=C(O)Cc1ccc(NC(=O)Nc2cccc3ccccc23)cc1 | -1.31%
O=C(Nc1cccc(S(=O)(=O)N2CCCC2)c1)c1cncc(Br)c1 | -1.22%
Brc1ccc(-c2nnc(-c3ccccc3)o2)o1 | -0.09%
NS(=O)(=O)c1cc(C(=O)NCCOc2ccccc2)c(Cl)cc1Cl | -0.6%
CCC(C)(C)NC(=O)C(c1cccc(OC)c1OC)N(CC(C)C)C(=O)CCC(=O)Nc1cc(C)on1 (stereo not drawn) | -1.85%
Cc1ccc(CNC(=O)CCNS(=O)(=O)c2cccc3nonc23)cc1 | 17.3% (active)
COc1ccc(CCNC(=O)COC(=O)Cc2cc(OC)c(OC)c(OC)c2)cc1 | -0.75%
Nc1ccccc1/C=N\N=C/c1ccccc1N | 10.2% (active)
Cc1ccc(C)c(OCc2cc(C(=O)N3CCN(c4cnccn4)CC3)no2)c1 | 4%
COc1ccc(NC(=O)N2CCCC2C(=O)NCc2ccccc2Cl)cc1 (stereo not drawn) | -2.42%
COc1cc(NC(=O)c2cc([N+](=O)[O-])ccc2Br)ccc1NC(=O)c1ccco1 | -2.17%
O=C(NCCc1ccc(Cl)cc1Cl)c1cc([N+](=O)[O-])c[nH]c1=O | -10.1%

SMILES | Tm shift relative to glycine control
N#Cc1ccc(C2N=C(c3ccccc3)NO2)cc1 (stereo not drawn) | 0.19%
CCOC(=O)CCc1c(C)c2ccc(OCc3nn[nH]n3)c(C)c2oc1=O | -2.57%
CCCN(CC1COc2ccccc2O1)C(=S)Nc1ccc(C)cc1 (stereo not drawn) | -4.99%
CCS(=O)(=O)Nc1cccc(-c2cc(-c3ccccc3)c3cc(C)ccc3n2)c1 | 10.6% (active)
Cc1cc(Cl)ccc1OCCCC(=O)NCc1ccccn1 | -3.24%
CN1C(=O)c2cccc3c(N)ccc(c23)C1=O | 11.8% (active)
Oc1ccc(/C=N/N(Cc2ccccc2)c2ccccc2)cc1 | 8.8%
CCC(=O)Nc1cc(C(F)(F)F)ccc1N1CCCC1 | 1.55%
Cc1noc(C)c1-c1ccc2ncnc(NC(C)c3ccco3)c2c1 (stereo not drawn) | -0.81%
CSc1cccc(NC(=S)N(C(C)C)C(C)c2ccccn2)c1 (stereo not drawn) | 13.8% (active)
Cc1ccc(CC2CC(=O)N(c3cc(C)ccc3C)C2=O)cc1 (stereo not drawn) | -1.45%
CCOC(=O)CNc1nc(Cl)nc(Nc2ccc(OC)cc2OC)n1 | 13.1% (active)
O=C(Nc1cccc(F)c1)c1cc(-c2ccco2)nc2ccccc12 | 11.7% (active)
Cc1ccc(S(=O)(=O)N2CCN(C(=O)c3cc(S(=O)(=O)N4CCOCC4)ccc3F)CC2)cc1 | -1.16%
CC(C)NC(=O)c1ccccc1S(=O)c1ccccc1C#N (stereo not drawn) | -0.24%
Cc1ccc(Cc2cncc(O)c2)cc1S(=O)(=O)O | 0.09%
O=C(CSCc1ccc([N+](=O)[O-])cc1)NCCSCc1ccccc1 | 1.53%
Cc1cccc(N=C2NN=C(c3c[nH]c4ccccc34)CS2)c1 | 19.3% (active)
O=C(Nc1cccc(Cl)c1)c1cncn1-c1ccc(F)cc1 | -0.7%
CCOC(=O)C1CCN(Cc2nnc(-c3cccc(Br)c3)o2)CC1 | 222% (active)
O=C(NNC(=O)c1cccc(S(=O)(=O)Nc2ccc(Cl)cc2)c1)c1ccc(=O)[nH]c1 | 0.33%
